# HTT prom inh: HTT promoter inhibition; Potency, µM (top dose mostly 57.5 µM), for inactives: top-dose activity change, negative = inhibition, usual class: inhibitors; HEK293 HTT promoter firefly luciferase reporter, 24 h; AID 1508623; 48,000 tested, 0.93% active; note: potency is the fitted concentration of half-maximal effect; nearly all actives have a fitted effect of over 50% in size
#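 HEK293 luciferase promoter-reporter cells (2,500/well) plated 24 h, then compounds added at up to 57.5 uM final for 24 h at 37 °C. Firefly luminescence by Dual-Glo, normalized to vehicle (0%) and zero RLU (-100%).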
# GPR32 ag: GPR32 (DRV1) agonism, beta-arrestin recruitment; O75388; CHO-K1 GPR32 beta-arrestin PathHunter luminescence, 90 min; zero percent set by DMSO-only wells; activation, % at 76.9 µM; 48,000 tested, 2.5% active;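 active = activation of at least 60% and not above a set upper limit, about 1 call in 100 departs from these limits; inconclusive = activation of 40% to 60%, or above that upper limit; inactive = activation under 40%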; note: 0% is about no effect
# Target sequence (O75388 whole entry, looked up): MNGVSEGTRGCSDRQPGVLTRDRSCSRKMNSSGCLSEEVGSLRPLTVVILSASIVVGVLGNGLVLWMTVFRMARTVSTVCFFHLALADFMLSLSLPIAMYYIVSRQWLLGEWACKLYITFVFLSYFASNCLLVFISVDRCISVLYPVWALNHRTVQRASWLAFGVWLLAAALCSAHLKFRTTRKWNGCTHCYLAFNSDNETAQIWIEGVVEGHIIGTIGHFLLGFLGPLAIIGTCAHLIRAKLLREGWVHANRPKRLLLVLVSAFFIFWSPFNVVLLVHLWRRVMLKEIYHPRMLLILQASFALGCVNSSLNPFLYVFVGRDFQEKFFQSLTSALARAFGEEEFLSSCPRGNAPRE
#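 Engineered CHO-K1 line co-expressing GPR32-ProLink and EA-beta-arrestin. Compound treatment lasted 90 min at 37 °C. Luminescence was recorded after 1 h with substrate at ambient temperature, relative to DMSO basal wells.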
# HTT-AS act: activates huntingtin-antisense promoter activity; Potency, µM (doses to about 57.5 µM), for the others: at the top dose activity change, positive = activation, actives largely listed as activators; HEK293 HTT-AS promoter firefly luciferase reporter, 24 h; response scale: percent change from vehicle, -100% = no light; 48,000 tested, 0.24% active; note: potency is the fitted concentration of half-maximal effect; nearly all actives have a fitted effect of over 55% in size
#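 HEK293 luciferase promoter-reporter cells (2,500/well) plated 24 h, then compounds added at up to 57.5 uM final for 24 h at 37 °C. Firefly luminescence by Dual-Glo, normalized to vehicle (0%) and zero RLU (-100%).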
# * hit, by the source's call; ? = inconclusive; . = not tested or not shown; ! = not active in a repeat; [ ] = another dose, or the depositor's remark. A selection: hits, their analogues and other compounds. The true share with any hit is near 3.7%. Unless noted, calls come from the whole dose curve; as a rule, active = well fitted curve in the direction sought with a large enough effect; inconclusive = small, poorly fitted or top-dose-only effect, or another doubt; inactive = no such curve, though single readings can be large; an effect the other way counts as inactive or inconclusive.
SMILES,HTT prom inh,GPR32 ag,HTT-AS act
COc1ccc2c(CNCCc3ccco3)c(C(=O)O)n(Cc3ccccc3)c2c1,-17.8%,-7.0,-11.9%
CCCCOc1cccc(C(=O)Nc2ccc3oc(-c4cccnc4)nc3c2)c1,-5.0%,12.0,-24.1%
O=C(C=Cc1c(C(=O)O)[nH]c2cc(Cl)cc(Cl)c12)Nc1ccccc1,3.4%,.,-15.3%
COc1ccc(CNS(=O)(=O)c2cc(Br)cc3c2N(C(C)=O)C(C)C3)cc1 (configuration not stated),-19.4%,19.3,-20.1%
O=C(CSc1nc(-c2ccccc2)nc2c1Cc1ccccc1O2)N1CCCCC1,-3.2%,1.7,8.5%
O=C1c2[nH]nc(-c3ccc(F)cc3)c2C(c2ccccc2F)N1c1ccccc1 (configuration not stated),?,108.5*,-21.2%
COc1ccccc1NC(=O)c1cc(S(=O)(=O)N2CCN(c3ccccc3Cl)CC2)ccc1F,-7.0%,1.9,-10.6%
CCCN1C(=O)C(O)(CC(=O)c2ccc(OC)c(OC)c2)c2ccccc21 (configuration not stated),?,-6.2,-28.3%
C=CC[N+]1([C@H]2C[C@H]3[C@@H]4CC[C@H]5C[C@H](O)[C@@H](N6CCOCC6)C[C@]5(C)[C@@H]4CC[C@]3(C)[C@H]2OC(C)=O)CCCC1,-1.7%,.,-7.4%
CCOC(=O)c1c(C)n(-c2ccccc2)c2ccc(OC(=O)c3ccccc3)cc12,20µM*,-32.8,-70.7%
O=C1CC2(CCCC2)CC(=O)N1,11.7%,65.4*,-0.1%
CCc1ccc(C2=C(C)C(N3CCC(C(=O)NCc4ccccc4)CC3)=NS2(=O)=O)cc1,-38.4%,65.1*,-22.1%
CC[C@@]1([C@@H]2O[C@@H]([C@H]3O[C@@](O)(CO)[C@H](C)C[C@H]3C)C[C@H]2C)CC[C@H]([C@]2(C)CC[C@]3(C[C@H](O)[C@@H](C)[C@@H]([C@@H](C)[C@@H](OC)[C@H](C)C(=O)O)O3)O2)O1,?,.,-37.3%[25.1 µM]
CCOc1cccc(C(=O)Nc2ccc3oc(-c4cccnc4)nc3c2)c1,?,106.6*,-8.4%
Cc1cccc(-n2ncc3c(NCCOCCO)ncnc32)c1,38.6%,6.9,3.98µM*
Cc1cccc(N(CC(=O)NCCSCc2ccc(Cl)cc2)S(C)(=O)=O)c1C,-29.2%,?,-26.0%
O=C(Nc1ccc(S(=O)(=O)N2CCOCC2)cc1)c1cc(Cl)ccc1NS(=O)(=O)c1ccc(Cl)s1,-4.7%,?,-7.0%
Cc1cc(S(=O)(=O)Nc2ccc(C(=O)O)cc2)c(C)c(S(=O)(=O)c2ccc(Cl)cc2)c1,-12.0%,-28.2,-15.0%
O=C(Nc1cccc(F)c1)C1CCN(S(=O)(=O)c2ccc3[nH]c4c(c3c2)CCCCC4)CC1,25.1µM*,9.4,-41.5%
O=C(COc1ccc(Cl)cc1)OCc1cc(=O)n2nc(C3CCCCC3)sc2n1,0.7%,11.7,7.2%
COc1cccc(-n2c(C)nc3c(cnn3-c3ccc(C)c(C)c3)c2=O)c1,-15.2%,16.6,9.6%
O=C(Nc1ccc(C(F)(F)F)cc1)c1cc(S(=O)(=O)NC2CCCCC2)ccc1F,?,2.7,-39.1%
Cc1ccn(-c2ccc(-c3ncco3)cc2)c(=O)c1-c1ccc2nc(N)ncc2c1,-15.2%,.,-21.7%
COc1ccc(NS(=O)(=O)c2ccc3[nH]c4c(c3c2)CCCCCC4)cc1,?,74.5*,-27.7%
CCC(=O)Nc1ccc(-c2nc3ncccc3o2)cc1C,30.8%,?,11.2µM*
SMILES,HTT prom inh,GPR32 ag,HTT-AS act
CCc1nnc(NC(=O)C(=O)c2cc(C)n(-c3ccccc3)c2C)s1,?,-1.8,-50.4%
Cc1ccc(CNC(=O)Nc2cc(C(=O)NCc3ccc(C(C)C)cc3)ccc2N2CCCC2)cc1,?,-13.2,-12.9%
CN(C)c1ccc(Nc2ncnc3sc4c(c23)CCCC4)cc1,11.2µM*,3.6,-78.6%
O=C(CS(=O)(=O)c1cccc2nsnc12)N1CCN(c2cccc(C(F)(F)F)c2)CC1,-28.1%,88.5*,-27.4%
Cc1cccc(CNS(=O)(=O)c2ccc(-c3coc(C)n3)cc2)c1,?,98.5*,-30.8%
Cc1c(Cl)cccc1Nc1ccccc1C(=O)O,-21.0%,?,-13.9%
COC1CCC(N(C(=O)C2CCC(C)CC2)c2cc(C3=CCCCC3)sc2C(=O)O)CC1 (configuration not stated),-25.5%,.,-25.2%
N#CC(c1ccnc(NCCc2cccnc2)n1)c1nc2ccccc2s1 (configuration not stated),-18.3%,.,-29.7%
CCOc1ccc(-c2cc(C(=O)N3CCN(c4ccc(C)cc4)C(C)C3)c3ccccc3n2)cc1 (configuration not stated),8.9%,-22.7,1.78µM*
O=C(CCCc1nc(-c2ccc(Cl)cc2)no1)NCc1ccco1,?,15.0,-41.9%
CCOC(=O)c1c(-c2ccccc2)oc2ccc(N(C(C)=O)S(=O)(=O)c3ccccc3)cc12,.,-5.8,.
CCOC(=O)c1cccc(NC(=O)CSc2nc3cc4ccccc4cc3[nH]2)c1,-3.5%,113.6*,7.1%[11.5 µM]
COc1ccc2cc(C=O)ccc2c1,20.3%,-1.3,4.8%
CC(C)(O)CC[C@@H](O)[C@](C)(O)[C@H]1CC[C@@]2(O)C3=CC(=O)[C@@H]4C[C@@H](O)[C@@H](O)C[C@]4(C)[C@@H]3CC[C@]12C,-14.6%,.,-37.5%
Cc1nn(C(=O)c2ccccc2)c(C)c1Sc1ccc(Cl)cc1,?,106.5*,-72.6%
CCOC(=O)c1cc(-c2ccc(OC)cc2)n(CCC(=O)NC2CCCCC2)c1C,-25.3%,-37.6,-29.4%
Cc1ccccc1OCC(=O)Nc1ccccc1C(=O)OCc1cc(=O)n2ccsc2n1,7.7%,0.6,-13.2%
CC(C)(C)CC(=O)OCC(=O)[C@@]1(O)CC[C@H]2[C@@H]3CCC4=CC(=O)C=C[C@]4(C)[C@H]3[C@@H](O)C[C@@]21C,-17.5%,119.3*,-26.1%
Cc1ccc(-c2onc(C)c2C)cc1S(=O)(=O)N1CCOc2ccc(Cl)cc21,?,8.0,-91.4%
COc1ccc(Nc2cc(-c3cnc(N)nc3)nc(N3CCOCC3)n2)cn1,?,.,-34.3%
O=C(NC1CCCC1)c1ccc(CSc2nc3cccnc3n2Cc2ccc(F)cc2)cc1,-3.2%,-3.9,-8.8%
COc1ccc(CNC(=O)c2cc3cc(OC)ccc3oc2=O)cc1,-0.4%,-5.6,-5.7%
CNC(=O)c1ccc(N2C(=S)N(c3ccc(C#N)c(C(F)(F)F)c3)C(=O)C2(C)C)cc1F,-6.1%,.,-19.6%
COc1ccccc1C(=O)Nc1cc2c(cc1N1CCOCC1)n(C)c(=O)n2C,.,-5.2,.
Cn1cc(C=CC(=O)c2cccc(F)c2)cc1C=CC(=O)NO,33.1%,.,17.1%
Cc1ccc(CNC(=O)CN2CCN(Cc3ccc(F)cc3)C2=O)cc1,-4.9%,3.8,-10.1%
O=C(c1ccccc1Cl)N1CCC(c2nc3ccccc3s2)CC1,?,77.9*,-20.8%
CCOC(=O)c1ccc(NC(=O)c2cc3cc(C)ccc3n2C)cc1,?,72.4*,-16.6%
CN[C@H]1CC[C@@H](c2ccc(Cl)c(Cl)c2)c2ccccc21,?,80.8*!,-38.2%
COCCNC(=O)C1CCN(C(=O)c2cc3sccc3n2Cc2ccc(Cl)cc2)CC1,?,4.9,-50.5%

# From PubChem
